# From PubChem
# GC-B act = human GC-B receptor activators, primary screen, HEK293 GC-B cells, cGMP TR-FRET, EC30 CNP. Atrial natriuretic peptide receptor 2 (Homo sapiens), P20594. 0% at EC30 CNP, 100% saturating CNP. activation, % at 10 µM. 0.11% of 370,000 active. AID 1920062, 2024;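 active = activation at 10 µM reaching about 35% in either raw or pattern-adjusted values, limit read from the data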
# Target sequence (P20594 whole entry, looked up): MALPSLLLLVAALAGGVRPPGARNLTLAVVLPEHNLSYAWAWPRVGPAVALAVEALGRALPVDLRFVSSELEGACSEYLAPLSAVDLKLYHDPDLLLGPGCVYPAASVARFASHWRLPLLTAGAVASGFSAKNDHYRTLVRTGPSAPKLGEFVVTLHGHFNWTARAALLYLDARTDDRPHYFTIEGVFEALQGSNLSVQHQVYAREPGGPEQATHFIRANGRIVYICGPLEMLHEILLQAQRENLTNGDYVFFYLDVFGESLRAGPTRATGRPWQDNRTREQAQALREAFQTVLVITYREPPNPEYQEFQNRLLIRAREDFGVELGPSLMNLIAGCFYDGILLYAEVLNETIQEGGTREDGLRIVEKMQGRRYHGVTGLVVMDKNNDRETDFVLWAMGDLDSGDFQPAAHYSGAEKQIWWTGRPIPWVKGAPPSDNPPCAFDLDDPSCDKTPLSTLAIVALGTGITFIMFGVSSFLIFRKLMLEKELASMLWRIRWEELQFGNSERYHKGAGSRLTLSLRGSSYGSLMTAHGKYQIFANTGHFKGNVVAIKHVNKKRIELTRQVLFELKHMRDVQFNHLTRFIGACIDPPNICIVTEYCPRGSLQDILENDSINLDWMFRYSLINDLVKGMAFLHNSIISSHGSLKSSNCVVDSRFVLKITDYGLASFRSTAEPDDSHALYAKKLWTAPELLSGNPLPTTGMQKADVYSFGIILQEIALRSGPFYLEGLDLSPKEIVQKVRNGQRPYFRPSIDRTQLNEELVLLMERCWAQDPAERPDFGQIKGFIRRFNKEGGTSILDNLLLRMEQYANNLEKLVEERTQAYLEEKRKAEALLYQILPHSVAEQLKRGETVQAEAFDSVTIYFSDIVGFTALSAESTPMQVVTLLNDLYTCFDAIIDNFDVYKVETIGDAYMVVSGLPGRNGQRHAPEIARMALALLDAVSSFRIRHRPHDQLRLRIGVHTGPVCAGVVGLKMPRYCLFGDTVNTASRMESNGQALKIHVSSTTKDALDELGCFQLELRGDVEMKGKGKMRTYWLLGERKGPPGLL
# Myeloid diff MLP = induction of myeloid progenitor differentiation, primary screen, cell-based, flow cytometry, MLPCN library | 1% of 360,000 active | ER-HoxA9 myeloid progenitors, lysozyme-GFP differentiation | calls only at 10 µM;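 active = normalized GFP-positive differentiation at or above the plate's own cutoff, the solvent-only control mean plus 3 SD; inconclusive = no clear call, values can overlap the other calls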;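 note: cells exposed to compound for four days before flow analysis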
# Exocytosis inh = LAMP-1 surface exposure blockers, TALL-104 cells – cell-based, flow cytometry, MLPCN library, primary screen | inhibition, % at 10 µM | TALL-104 LAMP-1 surface exposure; cells stimulated with thapsigargin and PMA | 0.66% of 360,000 active;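 active = inhibition above about 55%, limit read from the data; inconclusive = no clear call, values can overlap the other calls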
# NPR1 activator = GC-A stimulated cGMP production enhancers – HEK293 GC-A cells, cGMP TR-FRET, EC30 ANP, primary screen | 0% at EC30 ANP, 100% saturating ANP | Atrial natriuretic peptide receptor 1 (Homo sapiens), P16066 | activation, % at 10 µM | AID 1671463, 2021 | 0.14% of 370,000 active; in the data active = activation above about 40%
# A number is an active result; 0 = inactive; ? = inconclusive; - = not tested or not shown; + = active, no number; ! = not active in a repeat. In the library only some 1.8% were active in any assay of this set; here they are far more common.
SMILES,GC-B act,Myeloid diff MLP,Exocytosis inh,NPR1 activator
COC(=O)c1ccccc1NC(=O)C1CCCO1 (centres undefined),0,+,0,0
COc1cc2c(=O)n(Cc3ccccc3)c(=O)n(CC(=O)NCC3CCCO3)c2cc1OC (centres undefined),0,0,0,0
CNc1c2c(nn1C)CCCC2,0,+!,0,0
O=C1Nc2ccccc2Oc2cc([N+](=O)[O-])cc(Oc3ccccc3)c21,0,+,0,0
NNC(=O)c1oc2nc(-c3ccccc3)cc(-c3ccccc3)c2c1N,0,+,0,0
Cc1oc(C)c2c(=O)ccc3c(c12)OC(N)=C(C#N)C3c1ccc(F)cc1 (centres undefined),0,+,0,0
Cc1cccc(C)c1NC(=O)C1(C)CSCC(=O)N1CCc1ccccc1 (centres undefined),0,0,0,0
CCN(CC)c1ccc2c(C)c(Cl)c(=O)oc2c1,0,0,0,0
COCCCn1c(=O)c2ccccc2n(Cc2ccc(C)cc2)c1=O,0,0,0,0
COc1cc(NC(=O)c2ccc([N+](=O)[O-])o2)ccc1NC(=O)c1cccs1,0,+,0,0
COc1cccc(/C=N/NC(=O)c2[nH]nc3c2CCc2ccccc2-3)c1,0,?,81,0
CC(C)C1C(=O)N(Cc2cn(CCC3OCCCO3)nn2)CCS(=O)(=O)N1Cc1ccc(-c2cccc(N(C)C)c2)cc1 (centres undefined),0,0,0,0
Cc1cccc(-c2cccc3c4c([nH]c23)[C@@H]2C[C@H](N(C)C(=O)c3ccccc3C)[C@H]([C@H](C)O)C(=O)N2CC4)c1,0,-,-,0
C[C@H]1CN(S(=O)C(C)(C)C)[C@H](CCO)/C1=C\c1ccccc1 (some centres undefined),0,0,0,0
O=C(O)c1ccc(-c2ccc(/C=N/Nc3ccc([N+](=O)[O-])cc3)o2)cc1,0,+,0,0
CC1CCN(c2ccc(NC(=O)c3cccnc3)cc2)CC1,0,+,0,0
O=C(C[C@H]1CC[C@H]2[C@@H](COC[C@@H](O)CN2Cc2cc(F)ccc2F)O1)NCc1ccc(Cl)cc1,0,0,0,0
COc1ccc(-n2c(SCC(=O)N/N=C(/C)c3cccc(O)c3)nc3ccccc3c2=O)cc1,0,-,-,0
NNc1nc2c(-c3cccc(C(F)(F)F)c3)nnn2c2ccccc12,0,+,0,0
Cc1ccc(NC(=O)c2nc[nH]c2C(=O)NC2CCN(C(=O)OC(C)(C)C)CC2)cc1,0,0,0,0
CN(C)C(=O)c1cccc(-c2cnc3c(NC=O)cc(-c4ccccc4N(C)C)cn23)c1,0,+,0,0
Cc1cccc(Cn2cc(COC(=O)N3CCCC3)nn2)c1,0,-,-,0
O=C(CN1C(=O)c2ccccc2S1(=O)=O)Nc1ncc(Cl)cc1Cl,0,0,0,0
CN1CCCN(C(=O)Cc2c(Cl)cccc2Cl)c2nc3ccccc3nc21,0,+,0,0
CCN1CCc2c(sc(NC(=O)c3ccc(S(=O)(=O)N(C)c4ccccc4)cc3)c2C(=O)NC)C1,-,+,0,-
SMILES,GC-B act,Myeloid diff MLP,Exocytosis inh,NPR1 activator
CC(C)[N+]1=C2C=CC=CC=C2SC12C([N+](=O)[O-])=CC(=[N+]([O-])[O-])C=C2[N+](=O)[O-] (centres undefined),0,+,0,0
COc1ccc(S[C@]2(C(=O)N3CCN(C(C)=O)CC3)CC(=O)N(C(=O)CCc3ccccc3)[C@@H]2c2ccc(OC)cc2)cc1,0,-,-,0
COC(=O)c1ccccc1COn1c(=O)c[n+]([O-])c2ccccc21,0,+,0,0
CC(C)CNC(=O)C1(C)CCCN1C(=O)c1ccncc1 (centres undefined),0,0,0,0
COC(=O)[C@]12C[C@H](CC(=O)N3CCCC3)C(=O)N(Cc3ccc(Cl)cc3Cl)C1=C[C@H](C(C)(C)C)O[C@@H]2C,0,-,-,0
CN(C)c1cc[n+](CC(=O)c2cccs2)cc1,0,+,0,0
Nc1nc(NCC2CCCO2)nc(Nc2cccc(Cl)c2)c1[N+](=O)[O-] (centres undefined),0,0,0,0
CCCc1nc(SCC(=O)N2CCN(c3ccccc3)CC2)c2c(=O)n(C)c(=O)n(C)c2n1,0,+,0,0
OC(CN1C2=NCCN2c2ccccc21)c1ccccc1 (centres undefined),0,0,0,0
CN1CCCN(C(=O)c2cc(=O)[nH]c3ccccc23)c2nc3ccccc3nc21,0,0,0,0
Cc1ccc(-c2nnc(CSc3nnc(COc4ccccc4)n3-c3ccccc3)o2)cc1,0,0,0,0
CN(CC#CC1=CCCCC1)/C(N)=N/C(=O)OCc1ccccc1,0,-,-,0
CCN1C(=O)[C@H]2[C@H]3CN=C(SCc4ccc(C#N)cc4)N3[C@@](Cc3ccccc3)(C(=O)OC)[C@H]2C1=O,0,0,0,0
Cc1ccnc(SCC(=O)Nc2sc3c(c2C#N)CCCC3)n1,0,0,0,0
COC(=O)/C(=C/Nc1ccc(O)cc1)[N+](=O)[O-],0,0,0,0
COc1c2c(cc3c1c(=O)c1ccccc1n3C)OCO2,0,-,-,0
CNC(=O)C[C@@H]1C(=O)N(C2CCCCC2)CC1(C)C,0,+,0,0
Cn1cc(-c2cccc(Cl)c2)cc(C#N)c1=O,0,0,0,0
O=C(Nc1nc2ccc(Cl)cc2s1)c1cccc(N2C(=O)CCC2=O)c1,0,0,0,74
O=C(CSc1nc2ccccc2[nH]1)c1c[nH]c2ccccc12,0,0,0,0
COc1ccc2[nH]c3c(c2c1)CCNC3C1CC=C(C)CC1 (centres undefined),0,0,0,0
Cn1c(C(=O)NN)cc2cc(OCc3ccccc3)ccc21,0,+,0,0
CC(C)C[C@H]1COc2cccc(F)c2S(=O)(=O)N1Cc1cn(Cc2ccc(Cl)cc2)nn1,0,-,-,0
CNC(=O)c1sc(-c2ccc(Cl)cc2)nc1C,0,0,0,46
CCN(CC)C(=O)c1cccc(NC(=O)CC23CC4CC(CC(C4)C2)C3)c1,0,+,0,0
CC1=C2NC(N)=[N+](Cc3ccccc3)CC2n2c(=O)n(-c3ccccc3)c(=O)n2C1 (centres undefined),0,-,-,0
Cc1ccc(C)c2[nH]c(=O)c(CN(Cc3ccco3)S(=O)(=O)c3ccc4c(c3)OCCO4)cc12,0,+,0,0
COc1ccc(C(=O)c2coc3c2C(=O)C(=O)c2ccccc2-3)cc1,0,0,98,0
S=C(Nc1ccccc1)N1CCN(C2CCCCC2)CC1,0,+,0,0
CCCn1c(SCC(=O)c2c[nH]c3ccccc23)nnc1-c1ccncc1,0,+,0,0
